Laboratory results reported in PubChem BioAssay AID1159580 (chemical genetic matrix, 2015).
“And” between values parts separate entries of the source, which are not always exact repeats. Identical values can stand only once. In all, about 5,500 compounds went through this assay and about 2,000 (36%) were called active. About 18% were inconclusive and are not listed. No stated cut-off is given here; in the data, active means normalized growth mostly below about 0.91 (no sharp cut-off); inconclusive means no clear call, values can overlap the other calls; inactive means mostly above about 0.92. This is one part of the list.

Assay: chemical genetic growth profiling, strain panel (AID 1159580);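 further: tested at 20 µM; growth read once vehicle control cultures reached saturation at 30 °C; 1 = growth at the plate median or of vehicle wells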
Conditions: growth OD
[1] = S. cerevisiae deletion strains, locus YBR229C, strain ROT2, stronger effect = lower value
[2] = S. cerevisiae deletion strains, locus YDL101C, strain DUN1, stronger effect = lower value
[3] = S. cerevisiae deletion strains, locus YEL061C, strain CIN8, stronger effect = lower value
[4] = S. cerevisiae deletion strains, locus YGR078C, strain PAC10, stronger effect = lower value
[5] = S. cerevisiae deletion strains, locus YHR030C, strain SLT2, stronger effect = lower value
[6] = S. cerevisiae deletion strains, locus YHR087W, strain rtc3, stronger effect = lower value
[7] = S. cerevisiae deletion strains, locus YJL095W, strain BCK1, stronger effect = lower value
[8] = S. cerevisiae deletion strains, locus YJR043C, strain POL32, stronger effect = lower value
[9] = S. cerevisiae deletion strains, locus YJR075W, strain HOC1, stronger effect = lower value
[10] = S. cerevisiae deletion strains, locus YKL190W, strain CNB1, stronger effect = lower value
[11] = S. cerevisiae deletion strains, locus YLR039C, strain RIC1, stronger effect = lower value
[12] = S. cerevisiae deletion strains, locus YLR058C, strain SHM2 (second series), stronger effect = lower value
[13] = S. cerevisiae deletion strains, locus YLR085C, strain ARP6, stronger effect = lower value
[14] = S. cerevisiae deletion strains, locus YLR262C, strain YPT6, stronger effect = lower value
[15] = S. cerevisiae deletion strains, locus YML094W, strain GIM5, stronger effect = lower value
[16] = S. cerevisiae deletion strains, locus YMR219W, strain ESC1, stronger effect = lower value
[17] = S. cerevisiae deletion strains, locus YMR263W, strain SAP30, stronger effect = lower value
[18] = S. cerevisiae deletion strains, locus YMR307W, strain GAS1, stronger effect = lower value
[19] = S. cerevisiae deletion strains, locus YNL153C, strain GIM3, stronger effect = lower value
[20] = S. cerevisiae deletion strains, locus YNL298W, strain CLA4 (second series), stronger effect = lower value
[21] = S. cerevisiae deletion strains, locus YNL322C, strain KRE1, stronger effect = lower value
[22] = S. cerevisiae deletion strains, locus YNR030W, strain Alg12, stronger effect = lower value
[23] = S. cerevisiae deletion strains, locus YOL006C, strain TOP1, stronger effect = lower value
[24] = S. cerevisiae deletion strains, locus YPL055C, strain LGE1, stronger effect = lower value
[25] = S. cerevisiae deletion strains, locus YPL241C, strain CIN2, stronger effect = lower value
[26] = S. cerevisiae deletion strains, locus YPR135W, strain CTF4, stronger effect = lower value
[27] = S. cerevisiae deletion strains, locus YAL013W, strain DEP1, stronger effect = lower value
[28] = S. cerevisiae deletion strains, locus YDR150W, strain NUM1, stronger effect = lower value
[29] = S. cerevisiae strains, strain wild type, stronger effect = lower value

Measured: normalized growth

Nc1ccc(Oc2ccc(Cl)cc2C2CCCCC2)nc1
active: [1] 0.821 | [2] 0.897 | [3] 0.845 | [4] 0.855 | [5] 0.181 and 0.708 | S. cerevisiae deletion strains, locus YHR079C, strain IRE1, stronger effect = lower value 0.794 | S. cerevisiae deletion strains, locus YHR082C, strain KSP1, stronger effect = lower value 0.766 | [6] 0.702 | [8] 0.852 | S. cerevisiae deletion strains, locus YJR066W, strain TOR1, stronger effect = lower value 0.787 | [9] 0.689 | [10] 0.658 | [11] 0.386 | [12] 0.915 | [13] 0.451 | [14] 0.355 | [15] 0.636 | [16] 0.935 | [17] 0.824 | [18] 0.162 | [19] 0.905 | [20] 0.528 | [22] 0.601 | [23] 0.728 | [24] 0.745 | [25] 0.675 | S. cerevisiae deletion strains, locus YPL256C, strain CLN2, stronger effect = lower value 0.748 | [26] 0.365
inactive: S. cerevisiae deletion strains, locus YGR052W, strain FMP48, stronger effect = lower value 0.796 | [7] 0.849 | S. cerevisiae deletion strains, locus YKL171W, strain NNK1, stronger effect = lower value 0.889 | S. cerevisiae deletion strains, locus YKL203C, strain TOR2, stronger effect = lower value 0.92 | S. cerevisiae deletion strains, locus YLR113W, strain HOG1, stronger effect = lower value 0.705 | S. cerevisiae deletion strains, locus YNL207W, strain RIO2, stronger effect = lower value 0.918 | [21] 0.945 | S. cerevisiae deletion strains, locus YOR119C, strain RIO1, stronger effect = lower value 0.879 | S. cerevisiae deletion strains, locus YOR231W, strain MKK1, stronger effect = lower value 0.941

Cc1cc(Cl)ccc1Oc1ccc(N)cn1
inactive: [27] 0.989 | [1] 0.977 | [2] 0.971 | [28] 0.898 | [3] 0.993 | [4] 0.984 | [6] 0.989 | [8] 0.977 | [9] 0.952 | [12] 0.986 | [15] 0.878 | [16] 0.992 | [17] 0.92 | S. cerevisiae deletion strains, locus YNL128W, strain TEP1, stronger effect = lower value 1 | [19] 0.99 | [20] 0.891 | [21] 1.01 | [22] 0.981 | [23] 0.938 | [24] 0.889 | [25] 0.917 | [29] 0.953
active: [5] 0.486 | [10] 0.928 | [11] 0.541 | [13] 0.602 | [14] 0.544 | [26] 0.602

CC(=O)OC1CC(O)C(C)(C)C2CC(=O)C3(C)C(CCC4(C)C(c5ccoc5)OC(=O)C5OC543)C12C (stereo not given)
inactive: [27] 0.996 | S. cerevisiae deletion strains, locus YBR021W, strain FUR4, stronger effect = lower value 0.947 | [1] 0.994 | S. cerevisiae deletion strains, locus YCL029C, strain bik1, stronger effect = lower value 0.987 | S. cerevisiae deletion strains, locus YDL035C, strain GPR1, stronger effect = lower value 0.988 | S. cerevisiae deletion strains, locus YDL074C, strain BRE1, stronger effect = lower value 0.945 | [2] 0.992 | S. cerevisiae deletion strains, locus YDL134C, strain PPH21, stronger effect = lower value 1.02 | S. cerevisiae deletion strains, locus YDL185W, strain tfp1, stronger effect = lower value 0.995 | S. cerevisiae deletion strains, locus YDL192W, strain arf1, stronger effect = lower value 0.971 | S. cerevisiae deletion strains, locus YDR101C, strain arx1, stronger effect = lower value 0.974 | [28] 1.01 | S. cerevisiae deletion strains, locus YDR162C, strain NBP2, stronger effect = lower value 1.01 | S. cerevisiae deletion strains, locus YDR318W, strain mcm21, stronger effect = lower value 1.01 | S. cerevisiae deletion strains, locus YDR388W, stronger effect = lower value 0.998 | S. cerevisiae deletion strains, locus YDR502C, strain sam2, stronger effect = lower value 0.991 | [3] 1 | S. cerevisiae deletion strains, locus YER110C, stronger effect = lower value 0.985 | S. cerevisiae deletion strains, locus YER155C, strain BEM2, stronger effect = lower value 0.992 | S. cerevisiae deletion strains, locus YER167W, strain BCK2, stronger effect = lower value 0.996 | S. cerevisiae deletion strains, locus YGL078C, strain dbp3, stronger effect = lower value 0.968 | S. cerevisiae deletion strains, locus YGL086W, strain mad1, stronger effect = lower value 0.978 | S. cerevisiae deletion strains, locus YGL248W, strain PDE1, stronger effect = lower value 1.01 | S. cerevisiae deletion strains, locus YGR135W, strain pre9, stronger effect = lower value 1.02 | S. cerevisiae deletion strains, locus YGR229C, strain SMI1, stronger effect = lower value 0.998 | S. cerevisiae deletion strains, locus YGR252W, strain gcn5, stronger effect = lower value 1.04 | [5] 0.995 | S. cerevisiae deletion strains, locus YHR079C, strain IRE1 (second series), stronger effect = lower value 0.988 | S. cerevisiae deletion strains, locus YHR094C, strain hxt1, stronger effect = lower value 0.989 | S. cerevisiae deletion strains, locus YHR129C, strain ARP1, stronger effect = lower value 0.99 | S. cerevisiae deletion strains, locus YHR200W, strain rpn10, stronger effect = lower value 1.01 | S. cerevisiae deletion strains, locus YIL066C, strain RNR3, stronger effect = lower value 1.01 | S. cerevisiae deletion strains, locus YIL073C, strain SPO22, stronger effect = lower value 1.06 | S. cerevisiae deletion strains, locus YIL125W, strain kgd1, stronger effect = lower value 0.997 | S. cerevisiae deletion strains, locus YIR030C, strain dcg1, stronger effect = lower value 0.992 | [7] 1.03 | S. cerevisiae deletion strains, locus YJL134W, strain LCB3, stronger effect = lower value 0.988 | S. cerevisiae deletion strains, locus YJL168C, strain set2, stronger effect = lower value 0.995 | S. cerevisiae deletion strains, locus YJL187C, strain SWE1 (second series), stronger effect = lower value 0.996 | [8] 0.989 | [9] 1.01 | S. cerevisiae deletion strains, locus YKL009W, strain mrt4, stronger effect = lower value 0.931 | S. cerevisiae deletion strains, locus YKL068W, stronger effect = lower value 0.996 | S. cerevisiae deletion strains, locus YKL085W, strain MDH1 (second series), stronger effect = lower value 0.999 | S. cerevisiae deletion strains, locus YKL085W, strain MDH1, stronger effect = lower value 0.999 | S. cerevisiae deletion strains, locus YKR001C, strain vps1, stronger effect = lower value 1 | [11] 0.995 | S. cerevisiae deletion strains, locus YLR058C, strain SHM2, stronger effect = lower value 1 | S. cerevisiae deletion strains, locus YLR102C, strain apc9, stronger effect = lower value 0.996 | [14] 1.02 | S. cerevisiae deletion strains, locus YLR268W, strain sec22, stronger effect = lower value 0.96 | S. cerevisiae deletion strains, locus YLR330W, strain CHS5, stronger effect = lower value 1.01 | S. cerevisiae deletion strains, locus YLR342W, strain FKS1 (second series), stronger effect = lower value 1.01 | S. cerevisiae deletion strains, locus YLR371W, strain rom2, stronger effect = lower value 0.99 | S. cerevisiae deletion strains, locus YLR418C, strain cdc73, stronger effect = lower value 0.999 | S. cerevisiae deletion strains, locus YML016C, strain PPZ1, stronger effect = lower value 0.985 | S. cerevisiae deletion strains, locus YML032C, strain rad52, stronger effect = lower value 1.03 | S. cerevisiae deletion strains, locus YML124C, strain tub3, stronger effect = lower value 1 | S. cerevisiae deletion strains, locus YMR078C, strain ctf18, stronger effect = lower value 0.988 | S. cerevisiae deletion strains, locus YMR223W, strain ubp8, stronger effect = lower value 1.01 | [18] 0.971 | S. cerevisiae deletion strains, locus YNL067W, strain RPL9B, stronger effect = lower value 1.01 | S. cerevisiae deletion strains, locus YNL233W, strain BNI4, stronger effect = lower value 0.987 | S. cerevisiae deletion strains, locus YNL250W, strain rad50, stronger effect = lower value 0.989 | S. cerevisiae deletion strains, locus YNL271C, strain bni1, stronger effect = lower value 0.983 | S. cerevisiae deletion strains, locus YNL298W, strain CLA4, stronger effect = lower value 0.968 | S. cerevisiae deletion strains, locus YNL307C, strain MCK1, stronger effect = lower value 0.98 | [21] 0.999 | S. cerevisiae deletion strains, locus YNR052C, strain pop2, stronger effect = lower value 0.996 | [23] 0.972 | S. cerevisiae deletion strains, locus YOL012C, strain htz1 0.734 | S. cerevisiae deletion strains, locus YOL147C, strain pex11, stronger effect = lower value 0.989 | S. cerevisiae deletion strains, locus YOR061W, strain CKA2, stronger effect = lower value 0.991 | S. cerevisiae deletion strains, locus YOR069W, strain VPS5, stronger effect = lower value 0.985 | S. cerevisiae deletion strains, locus YOR136W, strain idh2, stronger effect = lower value 0.966 | S. cerevisiae deletion strains, locus YOR144C, strain elg1, stronger effect = lower value 0.996 | S. cerevisiae deletion strains, locus YOR184W, strain ser1, stronger effect = lower value 0.982 | S. cerevisiae deletion strains, locus YOR316C, strain cot1, stronger effect = lower value 0.992 | [24] 0.999 | S. cerevisiae deletion strains, locus YPR119W, strain clb2, stronger effect = lower value 0.992 | S. cerevisiae deletion strains, locus YPR141C, strain kar3, stronger effect = lower value 0.987 | S. cerevisiae deletion strains, locus YPR163C, strain tif3, stronger effect = lower value 1 | S. cerevisiae deletion strains, locus YPR167C, strain met16, stronger effect = lower value 0.985 | S. cerevisiae deletion strains, strain wtn01, stronger effect = lower value 0.958 | [29] 1
